Laboratory results published in PubChem BioAssay AID1159580 (chemical genetic matrix, 2015).
Several values for one entry are separate records, joined by “and”; a condition that tells them apart may be missing. Equal entries are not always repeated. Screen size: about 5,500 compounds; about 2,000 (36%) were called active. Inconclusive results (about 18%) are left out. The list shows a part of the results. Values without a mark were called inactive. Cut-off read from the data, not from the text of the source: active = normalized growth mostly below about 0.91 (no sharp cut-off); inconclusive = no clear call, values can overlap the other calls; inactive = mostly above about 0.92.

Assay: chemical genetic growth profiling, strain panel (AID 1159580);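 note: tested at 20 µM; growth read once vehicle control cultures reached saturation at 30 °C; 1 = growth at the plate median or of vehicle wells; lower values mean less growth of the strain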
Conditions: growth OD

Q: With `CC(COc1ccccc1)N(CCCl)Cc1ccccc1` (stereo unspecified) as the compound, how does the normalized growth (S. cerevisiae deletion strains, locus YJR075W, strain HOC1, active compounds read low) read?
A: Its normalized growth is 1.02.

Q: And the normalized growth (S. cerevisiae deletion strains, locus YKL009W, strain mrt4, active compounds read low)?
A: Its normalized growth is 1.04.

Q: What about the normalized growth (S. cerevisiae deletion strains, locus YKL068W, active compounds read low) of the same compound?
A: The normalized growth was 1.02.

Q: What about the normalized growth (S. cerevisiae deletion strains, locus YKL085W, strain MDH1 (second series), active compounds read low) of the same compound?
A: The normalized growth was 1.01.

Q: What about the normalized growth (S. cerevisiae deletion strains, locus YKL085W, strain MDH1, active compounds read low) of the same compound?
A: The normalized growth was 1.01.

Q: What about the normalized growth (S. cerevisiae deletion strains, locus YKL160W, strain elf1, active compounds read low) of the same compound?
A: The normalized growth was 0.931.

Q: What about the normalized growth (S. cerevisiae deletion strains, locus YKL190W, strain CNB1, active compounds read low) of the same compound?
A: The normalized growth was 1.01.

Q: What about the normalized growth (S. cerevisiae deletion strains, locus YKR001C, strain vps1, active compounds read low) of the same compound?
A: Its normalized growth is 0.996.

Q: What about the normalized growth (S. cerevisiae deletion strains, locus YKR026C, strain gcn3, active compounds read low) of the same compound?
A: Its normalized growth is 0.985.

Q: And the normalized growth (S. cerevisiae deletion strains, locus YKR091W, strain srl3, active compounds read low)?
A: Its normalized growth is 0.978.

Q: What about the normalized growth (S. cerevisiae deletion strains, locus YLL001W, strain dnm1, active compounds read low) of the same compound?
A: The normalized growth was 1.03.

Q: What about the normalized growth (S. cerevisiae deletion strains, locus YLL026W, active compounds read low) of the same compound?
A: The normalized growth was 0.976.

Q: And the normalized growth (S. cerevisiae deletion strains, locus YLL041C, strain sdh2, active compounds read low)?
A: Its normalized growth is 0.979.

Q: And the normalized growth (S. cerevisiae deletion strains, locus YLR027C, strain aat2, active compounds read low)?
A: The normalized growth was 0.924 (active).

Q: And the normalized growth (S. cerevisiae deletion strains, locus YLR039C, strain RIC1, active compounds read low)?
A: Its normalized growth is 0.939.

Q: And the normalized growth (S. cerevisiae deletion strains, locus YLR058C, strain SHM2, active compounds read low)?
A: Its normalized growth is 1.01.

Q: What about the normalized growth (S. cerevisiae deletion strains, locus YLR102C, strain apc9, active compounds read low) of the same compound?
A: The normalized growth was 1.01.

Q: What about the normalized growth (S. cerevisiae deletion strains, locus YLR113W, strain HOG1, active compounds read low) of the same compound?
A: The normalized growth was 0.977.

Q: What about the normalized growth (S. cerevisiae deletion strains, locus YLR221C, strain rsa3, active compounds read low) of the same compound?
A: Its normalized growth is 0.995.

Q: What about the normalized growth (S. cerevisiae deletion strains, locus YLR258W, strain gsy2, active compounds read low) of the same compound?
A: The normalized growth was 0.95.

Q: And the normalized growth (S. cerevisiae deletion strains, locus YLR262C, strain YPT6 (second series), active compounds read low)?
A: The normalized growth was 0.897.

Q: What about the normalized growth (S. cerevisiae deletion strains, locus YLR262C, strain YPT6, active compounds read low) of the same compound?
A: The normalized growth was 0.977.

Q: And the normalized growth (S. cerevisiae deletion strains, locus YLR268W, strain sec22, active compounds read low)?
A: Its normalized growth is 1.04.

Q: And the normalized growth (S. cerevisiae deletion strains, locus YLR320W, strain mms22, active compounds read low)?
A: The normalized growth was 0.985.

Q: And the normalized growth (S. cerevisiae deletion strains, locus YLR330W, strain CHS5, active compounds read low)?
A: Its normalized growth is 1.01.

Q: And the normalized growth (S. cerevisiae deletion strains, locus YLR342W, strain FKS1 (second series), active compounds read low)?
A: Its normalized growth is 0.974.

Q: What about the normalized growth (S. cerevisiae deletion strains, locus YLR342W, strain FKS1, active compounds read low) of the same compound?
A: Its normalized growth is 0.989.

Q: And the normalized growth (S. cerevisiae deletion strains, locus YLR357W, strain rsc2, active compounds read low)?
A: The normalized growth was 0.969.

Q: What about the normalized growth (S. cerevisiae deletion strains, locus YLR370C, strain arc18, active compounds read low) of the same compound?
A: Its normalized growth is 0.963.

Q: And the normalized growth (S. cerevisiae deletion strains, locus YLR371W, strain rom2, active compounds read low)?
A: The normalized growth was 1.02.

Q: What about the normalized growth (S. cerevisiae deletion strains, locus YLR384C, strain iki3, active compounds read low) of the same compound?
A: The normalized growth was 0.999.

Q: And the normalized growth (S. cerevisiae deletion strains, locus YLR418C, strain cdc73, active compounds read low)?
A: Its normalized growth is 0.97.

Q: And the normalized growth (S. cerevisiae deletion strains, locus YML016C, strain PPZ1, active compounds read low)?
A: Its normalized growth is 1.

Q: What about the normalized growth (S. cerevisiae deletion strains, locus YML032C, strain rad52, active compounds read low) of the same compound?
A: Its normalized growth is 1.02.

Q: And the normalized growth (S. cerevisiae deletion strains, locus YML120C, strain ndi1, active compounds read low)?
A: Its normalized growth is 1.01.

Q: And the normalized growth (S. cerevisiae deletion strains, locus YML124C, strain tub3, active compounds read low)?
A: Its normalized growth is 1.01.

Q: What about the normalized growth (S. cerevisiae deletion strains, locus YMR058W, strain fet3, active compounds read low) of the same compound?
A: The normalized growth was 0.95.

Q: And the normalized growth (S. cerevisiae deletion strains, locus YMR078C, strain ctf18, active compounds read low)?
A: The normalized growth was 1.02.

Q: And the normalized growth (S. cerevisiae deletion strains, locus YMR125W, strain sto1, active compounds read low)?
A: The normalized growth was 0.987.

Q: And the normalized growth (S. cerevisiae deletion strains, locus YMR129W, active compounds read low)?
A: The normalized growth was 0.959.

Q: And the normalized growth (S. cerevisiae deletion strains, locus YMR205C, strain PFK2, active compounds read low)?
A: Its normalized growth is 0.969.

Q: What about the normalized growth (S. cerevisiae deletion strains, locus YMR223W, strain ubp8, active compounds read low) of the same compound?
A: Its normalized growth is 0.99.

Q: What about the normalized growth (S. cerevisiae deletion strains, locus YMR231W, strain pep5, active compounds read low) of the same compound?
A: Its normalized growth is 0.996.

Q: What about the normalized growth (S. cerevisiae deletion strains, locus YMR263W, strain SAP30, active compounds read low) of the same compound?
A: The normalized growth was 1.01 and 0.995.

Q: What about the normalized growth (S. cerevisiae deletion strains, locus YMR307W, strain GAS1, active compounds read low) of the same compound?
A: The normalized growth was 1.01 and 1.

Q: And the normalized growth (S. cerevisiae deletion strains, locus YNL067W, strain RPL9B, active compounds read low)?
A: Its normalized growth is 1.03.

Q: What about the normalized growth (S. cerevisiae deletion strains, locus YNL071W, strain lat1, active compounds read low) of the same compound?
A: The normalized growth was 0.918 (active).

Q: What about the normalized growth (S. cerevisiae deletion strains, locus YNL128W, strain TEP1, active compounds read low) of the same compound?
A: Its normalized growth is 1.01.

Q: What about the normalized growth (S. cerevisiae deletion strains, locus YNL153C, strain GIM3, active compounds read low) of the same compound?
A: Its normalized growth is 1.02.

Q: And the normalized growth (S. cerevisiae deletion strains, locus YNL175C, strain NOP13, active compounds read low)?
A: Its normalized growth is 0.996.

Q: What about the normalized growth (S. cerevisiae deletion strains, locus YNL183C, strain NPR1, active compounds read low) of the same compound?
A: The normalized growth was 0.919.

Q: What about the normalized growth (S. cerevisiae deletion strains, locus YNL197C, strain WHI3, active compounds read low) of the same compound?
A: Its normalized growth is 1.01.

Q: What about the normalized growth (S. cerevisiae deletion strains, locus YNL209W, strain ssb2, active compounds read low) of the same compound?
A: Its normalized growth is 0.953.

Q: And the normalized growth (S. cerevisiae deletion strains, locus YNL224C, strain SQS1, active compounds read low)?
A: Its normalized growth is 0.984.

Q: What about the normalized growth (S. cerevisiae deletion strains, locus YNL233W, strain BNI4, active compounds read low) of the same compound?
A: Its normalized growth is 1.01.

Q: And the normalized growth (S. cerevisiae deletion strains, locus YNL248C, strain rpa49, active compounds read low)?
A: The normalized growth was 0.894.

Q: And the normalized growth (S. cerevisiae deletion strains, locus YNL250W, strain rad50, active compounds read low)?
A: Its normalized growth is 1.

Q: And the normalized growth (S. cerevisiae deletion strains, locus YNL271C, strain bni1, active compounds read low)?
A: The normalized growth was 1.01.

Q: And the normalized growth (S. cerevisiae deletion strains, locus YNL298W, strain CLA4, active compounds read low)?
A: Its normalized growth is 1.

Q: What about the normalized growth (S. cerevisiae deletion strains, locus YNL307C, strain MCK1, active compounds read low) of the same compound?
A: The normalized growth was 1.

Q: And the normalized growth (S. cerevisiae deletion strains, locus YNL322C, strain KRE1 (second series), active compounds read low)?
A: Its normalized growth is 0.923.

Q: What about the normalized growth (S. cerevisiae deletion strains, locus YNL322C, strain KRE1, active compounds read low) of the same compound?
A: The normalized growth was 1.01.

Q: And the normalized growth (S. cerevisiae deletion strains, locus YNR049C, strain mso1, active compounds read low)?
A: The normalized growth was 0.975.

Q: And the normalized growth (S. cerevisiae deletion strains, locus YNR052C, strain pop2, active compounds read low)?
A: Its normalized growth is 1.01.

Q: And the normalized growth (S. cerevisiae deletion strains, locus YOL006C, strain TOP1, active compounds read low)?
A: The normalized growth was 1.07.

Q: What about the normalized growth (S. cerevisiae deletion strains, locus YOL012C, strain htz1) of the same compound?
A: Its normalized growth is 0.857.

Q: And the normalized growth (S. cerevisiae deletion strains, locus YOL147C, strain pex11, active compounds read low)?
A: The normalized growth was 1.01.

Q: What about the normalized growth (S. cerevisiae deletion strains, locus YOR001W, strain rrp6, active compounds read low) of the same compound?
A: The normalized growth was 0.996.

Q: And the normalized growth (S. cerevisiae deletion strains, locus YOR061W, strain CKA2, active compounds read low)?
A: The normalized growth was 1.01.

Q: And the normalized growth (S. cerevisiae deletion strains, locus YOR069W, strain VPS5, active compounds read low)?
A: The normalized growth was 1.01.

Q: And the normalized growth (S. cerevisiae deletion strains, locus YOR070C, strain gyp1, active compounds read low)?
A: The normalized growth was 0.979.

Q: What about the normalized growth (S. cerevisiae deletion strains, locus YOR080W, strain dia2, active compounds read low) of the same compound?
A: Its normalized growth is 0.995.

Q: What about the normalized growth (S. cerevisiae deletion strains, locus YOR083W, strain WHI5 (second series), active compounds read low) of the same compound?
A: Its normalized growth is 0.987.

Q: What about the normalized growth (S. cerevisiae deletion strains, locus YOR083W, strain WHI5, active compounds read low) of the same compound?
A: The normalized growth was 0.9.

Q: And the normalized growth (S. cerevisiae deletion strains, locus YOR106W, strain vam3, active compounds read low)?
A: Its normalized growth is 0.89.

Q: And the normalized growth (S. cerevisiae deletion strains, locus YOR136W, strain idh2, active compounds read low)?
A: Its normalized growth is 1.

Q: What about the normalized growth (S. cerevisiae deletion strains, locus YOR144C, strain elg1, active compounds read low) of the same compound?
A: Its normalized growth is 1.02.

Q: And the normalized growth (S. cerevisiae deletion strains, locus YOR184W, strain ser1, active compounds read low)?
A: The normalized growth was 0.954.

Q: What about the normalized growth (S. cerevisiae deletion strains, locus YOR231W, strain MKK1, active compounds read low) of the same compound?
A: The normalized growth was 0.99.

Q: What about the normalized growth (S. cerevisiae deletion strains, locus YOR265W, strain rbl2, active compounds read low) of the same compound?
A: Its normalized growth is 0.997.

Q: And the normalized growth (S. cerevisiae deletion strains, locus YOR270C, strain vph1, active compounds read low)?
A: Its normalized growth is 0.838.

Q: And the normalized growth (S. cerevisiae deletion strains, locus YOR290C, strain snf2, active compounds read low)?
A: The normalized growth was 0.898.

Q: What about the normalized growth (S. cerevisiae deletion strains, locus YOR316C, strain cot1, active compounds read low) of the same compound?
A: The normalized growth was 1.02.

Q: And the normalized growth (S. cerevisiae deletion strains, locus YPL051W, strain arl3, active compounds read low)?
A: The normalized growth was 0.916.

Q: What about the normalized growth (S. cerevisiae deletion strains, locus YPL055C, strain LGE1, active compounds read low) of the same compound?
A: Its normalized growth is 1.

Q: What about the normalized growth (S. cerevisiae deletion strains, locus YPL078C, strain atp4, active compounds read low) of the same compound?
A: The normalized growth was 0.926.

Q: What about the normalized growth (S. cerevisiae deletion strains, locus YPL106C, strain sse1, active compounds read low) of the same compound?
A: The normalized growth was 0.949.

Q: What about the normalized growth (S. cerevisiae deletion strains, locus YPL240C, strain hsp82, active compounds read low) of the same compound?
A: The normalized growth was 0.991.

Q: And the normalized growth (S. cerevisiae deletion strains, locus YPL241C, strain CIN2, active compounds read low)?
A: Its normalized growth is 1.

Q: And the normalized growth (S. cerevisiae deletion strains, locus YPL256C, strain CLN2, active compounds read low)?
A: The normalized growth was 0.981.

Q: What about the normalized growth (S. cerevisiae deletion strains, locus YPR119W, strain clb2, active compounds read low) of the same compound?
A: Its normalized growth is 1.02.

Q: What about the normalized growth (S. cerevisiae deletion strains, locus YPR141C, strain kar3, active compounds read low) of the same compound?
A: Its normalized growth is 1.01.

Q: And the normalized growth (S. cerevisiae deletion strains, locus YPR163C, strain tif3, active compounds read low)?
A: Its normalized growth is 1.02.

Q: What about the normalized growth (S. cerevisiae deletion strains, locus YPR167C, strain met16, active compounds read low) of the same compound?
A: The normalized growth was 1.02.

Q: What about the normalized growth (S. cerevisiae deletion strains, strain wtn01, active compounds read low) of the same compound?
A: Its normalized growth is 1.03.

Q: And the normalized growth (S. cerevisiae strains, strain wild type, active compounds read low)?
A: The normalized growth was 1.
